Assay outcomes as filed in PubChem.
Hits are enriched below; roughly 3.7% of the tested compounds scored in any of these assays.
HepG2 tox: counter-screen for TGF-b inhibitors: cytotoxicity in HepG2 cells; HepG2 CAGA-GFP viability, ATP luminescence, 18 h; 410,000 tested, 0.76% active; AID 588856; Potency, µM (doses to about 46.1 µM), hits mostly cytotoxic
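CellTiter-Glo luminescence gave cytotoxicity after 18 hours at 37 degrees C. The cells were HepG2 CAGA-GFP in 1% FBS DMEM, stimulated with 500 pg/mL TGF-beta after compound addition. %Activity was normalised to no-cell wells (complete cell-killing) and DMSO (no toxicity), and curves were fitted and classified.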
GLP1R inv ag: GLP-1 receptor (human) inverse agonism | P43220 | HEK293 GLP-1R CRE-luciferase, luminescence, 24 h; GLP-1R form is constitutively active | Potency, µM (top dose mostly 38.3 µM), usual class: inhibitors | 410,000 tested, 1.6% active | AID 624417; also: nearly all actives have a fitted effect of over 55% in size
Target sequence (P43220 whole entry, looked up): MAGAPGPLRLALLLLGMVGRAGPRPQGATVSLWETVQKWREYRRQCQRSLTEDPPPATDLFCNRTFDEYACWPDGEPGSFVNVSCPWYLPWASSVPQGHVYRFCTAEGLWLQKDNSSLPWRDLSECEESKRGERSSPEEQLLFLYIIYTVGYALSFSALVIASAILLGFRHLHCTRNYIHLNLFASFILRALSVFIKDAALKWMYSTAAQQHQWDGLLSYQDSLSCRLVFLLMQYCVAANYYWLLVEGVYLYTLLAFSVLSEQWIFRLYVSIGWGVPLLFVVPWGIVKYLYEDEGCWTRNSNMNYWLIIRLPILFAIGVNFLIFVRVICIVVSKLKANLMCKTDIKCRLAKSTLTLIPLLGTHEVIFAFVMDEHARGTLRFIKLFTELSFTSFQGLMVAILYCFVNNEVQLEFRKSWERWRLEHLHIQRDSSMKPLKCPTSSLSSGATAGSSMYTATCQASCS
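Inverse agonism was detected as reduced cAMP-driven luciferase luminescence after 24 h compound treatment. The cells were HEK293 clones expressing constitutively active human GLP-1R with the reporter. Reporter-only and GPR119 cell lines served as counterscreen controls.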
ATXN2 expr inh: inhibitors of ATXN2 expression; HEK-293 ATXN2-luciferase reporter, luminescence, 24 h; 360,000 tested, 0.72% active; Potency, µM (series often up to 57 µM), actives largely listed as inhibitors; also: nearly all actives have a fitted effect of over 55% in size
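qHTS (up to 57 uM final) was run with 24 h compound exposure of reporter cells at 37 °C. Each well was multiplexed: SteadyGlo luminescence measured ATXN2-luciferase expression after a fluorogenic Gly-Phe-AFC viability readout (25 uM final).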
S2 tox: reduces viability in counter-screen for ATXN expression inhibitors; Potency, µM (titrated, usually from 56.7 µM), actives largely listed as cytotoxic; S2 cells (HEK-293 line with an ATXN2-luciferase reporter) viability, CellTiter-Fluor protease fluorescence, 24 h; 400,000 tested, 0.49% active; AID 651635; also: nearly all actives have a fitted effect of over 40% in size
GLP-1R agonist: activates the human GLP-1 receptor. P43220. HEK293 GLP-1R CRE-luciferase, luminescence, 4-6 h; cells express a hypersensitive GLP-1R form. Potency, µM (titrated, usually from 45.6 µM), hits mostly activators. 380,000 tested, 0.007% active. AID 624172
TGFb inhibitor: TGF-b pathway inhibition | HepG2 CAGA-GFP TGF-b/SMAD3 reporter, GFP fluorescence, 18 h; TGF-beta stimulated, 500 pg/mL final | Potency, µM (top dose mostly 46.1 µM), actives largely listed as inhibitors | 410,000 tested, 1.2% active | AID 588855; also: nearly all actives have a fitted effect of over 65% in size
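First, reporter cells (HEPG2 CAGA-GFP) rested 2 h at 37 degrees C. Next, compounds were pinned in and TGF-beta added to 500 pg/mL final. After 18 h, GFP was imaged per cell and summed per well.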
Large screens that a line does not name were inactive. Calls follow the shape of the dose curve; as a rule, active = well fitted curve in the direction sought with a large enough effect; inconclusive = small, poorly fitted or top-dose-only effect, or another doubt; inactive = no such curve, though single readings can be large; an effect the other way counts as inactive or inconclusive.

COc1ccc(Cl)cc1NC(=O)C1CCN(S(C)(=O)=O)CC1	none
Cc1cccc(NC(=O)c2ccc([N+](=O)[O-])s2)c1C	HepG2 tox 14.1µM, S2 tox inconclusive, TGFb inhibitor 11.2µM
COc1ccc(C(=O)N(CCc2ccccc2)Cc2ccccc2)c(OC)n1	GLP1R inv ag 5.6µM, TGFb inhibitor inconclusive
CC1CCCN(CC(O)COCC2COc3ccccc3O2)C1 (stereo not drawn)	TGFb inhibitor inconclusive
Cc1[nH]n2c(=O)cc(C(C)C)nc2c1-c1ccccc1	S2 tox inconclusive
Cc1ccc(F)cc1NC(=O)CCNC(=O)c1ccc([N+](=O)[O-])cc1	none
CC(C)CC1=NN(C(=O)c2ccncc2)C(O)(C(F)(F)F)C1 (stereo not drawn)	GLP1R inv ag 1.1µM
CCCCC/C=C/C/C=C/CCCCCCCC(=O)NC(C)c1ccccc1 (stereo not drawn)	none (no result: HepG2 tox, GLP1R inv ag, ATXN2 expr inh, S2 tox, TGFb inhibitor)
COCC(=O)Nc1cc(C(=O)N2CC3CCCC2C3)c2c(c1)nc(-c1ccncc1)n2C (stereo not drawn)	none (no result: HepG2 tox, GLP1R inv ag, ATXN2 expr inh, GLP-1R agonist, TGFb inhibitor)
O=C(c1ccoc1)N1CCN(c2cc(-c3ccco3)nc3cc(-c4ccccc4)nn23)CC1	GLP1R inv ag inconclusive, ATXN2 expr inh 25µM, S2 tox inconclusive, TGFb inhibitor inconclusive
CCc1ccc(-c2nc(CN3CCC(C(=O)NCCN(CC)c4ccccc4)CC3)c(C)o2)cc1	GLP1R inv ag inconclusive, S2 tox inconclusive
CNCC(=O)c1c[nH]c2ccccc12	none (no result: GLP1R inv ag, ATXN2 expr inh, S2 tox, GLP-1R agonist)
COc1ccc(CNC(=O)Nc2nc(C(N)CCc3ccccc3)cs2)cc1 (stereo not drawn)	GLP1R inv ag inconclusive, ATXN2 expr inh inconclusive, S2 tox inconclusive, TGFb inhibitor inconclusive
O=C(NNC(=O)c1ccc(Oc2ccc(C3SCCS3)cc2)o1)c1ccc(Cl)cc1	GLP1R inv ag inconclusive (no result: ATXN2 expr inh)
Cn1cc(CNCc2cn(C)nc2-c2ccc(C3CCCCC3)cc2)cn1	GLP1R inv ag 7.94µM, ATXN2 expr inh inconclusive
C=C1CC(Cn2cc(Br)c(=O)[nH]c2=O)(c2ccc(-c3ccccc3)cc2)OC1=O (stereo not drawn)	HepG2 tox 7.1µM, ATXN2 expr inh 28µM, S2 tox inconclusive, TGFb inhibitor 4.5µM
Nc1[nH]c(=S)[nH]c(=O)c1N=O	none (no result: GLP1R inv ag, ATXN2 expr inh, S2 tox, GLP-1R agonist)
COc1cccc(C2CC(c3ccc(Br)cc3)=NN2C(=O)c2ccncc2)c1OC (stereo not drawn)	GLP1R inv ag 10µM, TGFb inhibitor inconclusive
CC(C)CCC(CCNCc1ccccn1)c1ccc2c(c1)OCO2 (stereo not drawn)	HepG2 tox 15.8µM, GLP1R inv ag inconclusive, S2 tox inconclusive, TGFb inhibitor inconclusive (no result: ATXN2 expr inh)
CCOC(=O)CSc1nc2ccccc2c(=O)n1CCc1ccc(OC)c(OC)c1	none (no result: GLP-1R agonist)
Cc1cc(F)ccc1-n1nnc(C(N)=O)c1C	none
O=c1c(Cl)c2oc3ccccc3nc-2c2ccccc12	TGFb inhibitor 5.01µM
O=[N+]([O-])c1ccc(C(c2sc3nc(-c4ccco4)nn3c2O)N2CCC3(CC2)OCCO3)cc1 (stereo not drawn)	none (no result: GLP-1R agonist)
CC(=O)/C=C/n1c(=S)oc2ccccc21	HepG2 tox 16µM, GLP1R inv ag inconclusive, ATXN2 expr inh inconclusive, TGFb inhibitor 6.3µM (no result: S2 tox)
CC(C)CCNC1=NCCCCC1	HepG2 tox 11µM, TGFb inhibitor inconclusive
CCc1ccc(S(=O)(=O)/N=C2\C=C(Nc3ccc(C(=O)O)cc3)C(=O)c3ccccc32)cc1	ATXN2 expr inh inconclusive, S2 tox inconclusive, TGFb inhibitor 16µM
C/C(=N\NC(=S)NC1CCCCC1)c1c(F)cccc1F	GLP1R inv ag 3.98µM
CC(C)Cc1ccc(C(C)/C=C2/CCC(CN3CCCCC3)C2=O)cc1 (stereo not drawn)	GLP1R inv ag inconclusive, ATXN2 expr inh inconclusive, TGFb inhibitor 16µM (no result: S2 tox)
CCCCNC(=O)CCn1c(=O)c2ccccc2n(Cc2ccccc2C#N)c1=O	none
